Data: PubChem BioAssay (Tox21)
“And” between values parts separate entries of the source, which are not always exact repeats. Equal entries are not always repeated. Results filed as inconclusive are left out. Values without a mark were called inactive. The source made the active and inactive calls. The call rests on the fitted dose curve; in most records, active means well fitted inhibition curve with a large enough effect in the repeat runs; inconclusive means weak or mixed curves; inactive means flat fitted curve, though single readings scatter.

target: Luciferin 4-monooxygenase (Photinus pyralis) (UniProt P08659); experiment: qHTS assay to identify small molecule inhibitors of firefly luciferase (AID 1224835); further: nearly all actives have a fitted effect of over 25% in size; details: purified P. pyralis luciferase, luminescence inhibition; series mostly up to 115 µM; activity change, negative = inhibition: at the top concentration
Sequence (P08659 whole entry, looked up): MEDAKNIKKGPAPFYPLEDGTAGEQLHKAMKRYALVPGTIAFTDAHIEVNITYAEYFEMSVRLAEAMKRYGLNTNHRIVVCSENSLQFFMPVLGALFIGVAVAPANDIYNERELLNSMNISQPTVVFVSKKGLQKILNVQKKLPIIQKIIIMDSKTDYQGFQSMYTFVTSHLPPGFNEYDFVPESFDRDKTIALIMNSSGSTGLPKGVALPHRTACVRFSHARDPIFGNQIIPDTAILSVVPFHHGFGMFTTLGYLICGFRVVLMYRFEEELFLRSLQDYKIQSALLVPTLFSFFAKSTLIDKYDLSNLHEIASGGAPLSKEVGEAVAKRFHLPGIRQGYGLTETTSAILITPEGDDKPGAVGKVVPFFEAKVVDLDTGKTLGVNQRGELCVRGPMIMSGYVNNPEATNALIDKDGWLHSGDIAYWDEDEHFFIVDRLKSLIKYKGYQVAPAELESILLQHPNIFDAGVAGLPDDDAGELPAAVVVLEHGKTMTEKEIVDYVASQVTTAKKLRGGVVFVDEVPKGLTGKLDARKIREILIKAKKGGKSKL
Outline: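 Quantitative HTS format; KM concentrations of both substrates. Purified P. pyralis FLuc activity quantified from luminescence images.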
On the % scale 0 is the no-effect control and ±100 the full control effect; potency means the concentration at half of the fitted maximal effect.

Row | Compound | activity change, negative = inhibition | Potency
1 | CCC1(CCC(C)C)C(=O)NC(=O)NC1=O | 1.78% | 
2 | Clc1ccccc1 | 0.204% | 
3 | CCCCC1C(=O)NC(=O)N(C2CCCCC2)C1=O (stereo not drawn) | -6.41% [at 52.9 µM] | 
4 | C[C@H](N)[C@H](O)c1ccc(O)c(O)c1 | 6.6% [at 52.9 µM] | 
5 | CCCN(CCC)c1c([N+](=O)[O-])cc(C(C)C)cc1[N+](=O)[O-] |  | inactive
6 | CCOC(C(=O)OCCN(C)C)(c1ccccc1)c1ccccc1 | 1.73% [at 52.9 µM] | 
7 | O=C=NC1CCCCC1 | -10.5% | 
8 | CCOP(=S)(OCC)SCSc1cc(Cl)ccc1Cl | -5.22% | 
9 | CCCCCCCCCCCCN(C)C | 1.86% | 
10 | O=C(O)c1cc(I)cc(I)c1I | -2.69% | 
11 | CN1C(=O)CN=C(c2ccccc2)c2cc([N+](=O)[O-])ccc21 | 0.791% [at 52.9 µM] | 
12 | CCOP(=S)(OCC)Oc1ccc(S(C)=O)cc1 (stereo not drawn) | 1.6% | 
13 | CC(C)(c1ccccc1)c1cc(-n2nc3ccccc3n2)c(O)c(C(C)(C)c2ccccc2)c1 | 1.38% [at 52.9 µM] | 
14 | Cc1nnc(-c2ccccc2)c(=O)n1N | -1.25% | 
15 | O=CC=O | 4.02% | 
16 | CCC1(CC)C(=O)NC(=O)NC1=O | -2.25% [at 52.9 µM] | 
17 | CC(Cl)C(=O)O (stereo not drawn) | 0.0978% | 
18 | O=S(=O)(Cl)Cl | 1.31% | 
19 | COc1ccc(C(O)(c2cncnc2)C2CC2)cc1 (stereo not drawn) | 0.659% | 

Row | Compound | activity change, negative = inhibition | Potency
20 | O=C1CC[C@@]2(O)[C@H]3Cc4ccc(O)c5c4[C@@]2(CCN3CC2CC2)[C@H]1O5 | -0.0108% [at 52.9 µM] | 
21 | C=CCSSCC=C | 1.9% | 
22 | Nc1ccccc1C(=O)OCC(O)CO (stereo not drawn) | 4.2% [at 52.9 µM] | 
23 | FC(F)OC(F)(F)C(F)Cl (stereo not drawn) | 3.55% | 
24 | COCc1cnc(C2=NC(C)(C(C)C)C(=O)N2)c(C(=O)O)c1 (stereo not drawn) | 3.13% | 
25 | Nc1cc(Cl)cc(C(=O)O)c1Cl |  | inactive
26 | CCCCC#N | -1.57% | 
27 | CC1(C)CC(=O)CC(C)(C)N1[O] | 5.92% | 
28 | CCCCCCCCCCCCCCCl | 2.65% | 
29 | FC(Cl)(Cl)C(F)(Cl)Cl | 0.898% | 
30 | CC(C)(C)OOC(C)(C)CCC(C)(C)OOC(C)(C)C | 3.44% | 
31 | ClCc1ccccc1Cl | 5.91% | 
32 | c1ccc2sc(SNC3CCCCC3)nc2c1 |  | 11.1 µM (active) and 22.4 µM (active)
33 | O=S(=O)(c1ccccc1)c1ccccc1 | -4.9% | 
34 | O=C(O)C(Cl)(Cl)Br | -1.67% | 
35 | N#CC(C#N)=Cc1ccc(O)c(O)c1 | 2.12% [at 52.9 µM] | 
36 | O=C(O)C(F)(F)C(F)(F)C(F)(F)C(F)(F)C(F)(F)F | -0.966% | 
37 | C=CCc1ccc(OC(=O)Cc2ccccc2)c(OC)c1 |  | 25.2 µM (active)
38 | C[C@H]1O[C@H](OC2[C@@H](O)[C@@H](O)C(O)[C@H](O)[C@H]2O)[C@@H](N)C[C@@H]1N=C(N)C(=O)O (stereo partly drawn) | 6.24% | 
